Measurements from PubChem BioAssay.
Results filed as inconclusive are left out. Calls of active or inactive are those of the source.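 How the source made its calls, unless noted: active means RAM network inhibition above 8.4% in each of two replicates, 3 SD over the compound average; inconclusive means above 8.4% inhibition in only one replicate; inactive means 8.4% inhibition or less in each replicate.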

Experiments:
[1] = OD615 S. cerevisiae growth inhibition, permissive medium, pilot counter-assay, permissive growth control for S. cerevisiae lifespan shortening project (AID 705;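 active means growth inhibition above 25% in both replicates, a cutoff set 3 SD above the mean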); details: OD615, 24 h, at 10 µM, active compounds read high
[2] = viability gain of MRP-1-high H69AR cells under doxorubicin, pilot screen, MRP-1 activator project, CellTiter-Glo, duplicate (AID 807;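 active means viability increase at or above a cutoff of the median across tested compounds plus 3 SD, cut at about 8.5% in these data, passing the limit was not always enough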;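 further: compound pretreatment 18-22 h then 72 h combined with doxorubicin; 0% = doxorubicin alone and 100% = vehicle without doxorubicin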); details: H69AR viability with doxorubicin, CellTiter-Glo luminescence; at 10 µM; active compounds read high
[3] = growth suppression of beta-catenin knockout HCT116, pilot screen, human colon tumor cells (AID 823;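 active means cell viability at or below a set limit in both duplicate runs, the limit being the all-compound median minus 4 SD, cut at about 23% in these data, passing the limit was not always enough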;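 further: 0% = wells killed by 20 µM Hyamine and 100% = untreated DMSO cell wells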); details: CellTiter-Glo, 60 h, at 10 µM, active compounds read low
[4] = growth suppression of PTEN-deleted HCT116, pilot screen, cell-based, HCT116 clonal line, CellTiter-Glo (AID 824;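 active means viability at or below 27.92% in each of two runs, the all-compound median minus 4 SD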;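 further: 0% = 20 µM Hyamine control and 100% = vehicle cell control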); details: 60 h, at 10 µM, active compounds read low
[5] = inhibitors of the yeast RAM network, pilot screen, dse1pr::URA3 reporter, 5-FOA selection (AID 869;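 active means inhibition over a set limit, the all-compound mean plus 3 SD, in both replicate runs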;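 further: 0% = DMSO wells with no growth and 100% = 10 µM 1-NA-PP1 with full growth; RAM network block rescues cells from 5-FOA so hits raise OD615 growth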); details: S. cerevisiae dse1pr::URA3 5-FOA growth, OD615, 2 d; at 10 µM; active compounds read high; strain carries analog-sensitive mutant Cbk1 kinase
[6] = RAM signaling pathway blockade in yeast – S. cerevisiae, Pdr1DBD-CYC8 efflux-inhibited sensitized strain, primary screen (AID 1298);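 further: 0% = DMSO untreated cells without growth and 100% = 10 µM 1-NA-PP1 full growth; higher means more yeast growth rescued from 5-FOA killing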; details: S. cerevisiae cbk1-as DSE1-URA3 strain, 5-FOA growth OD615, 2 d; at 50 µM; active compounds read high
[7] = Restrictive medium S. cerevisiae growth inhibition, OD615, pilot screen of yeast lifespan reduction project, restrictive growth control (AID 706;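 active means growth inhibition above a set limit, 3 SD over mean compound inhibition, in both replicates, cut at about 43% in these data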;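 further: modified DeaD lifespan yeast strain shifted to restrictive glucose medium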); details: OD615, 48 h, at 10 µM, active compounds read high

O=C(CSc1nnc(Cn2c(=O)sc3ccccc32)n1CCc1ccccc1)N1CCCC1
inactive: growth inhibition [1] 2.63% | viability increase [2] -3.62% | viability [3] 97.9% | viability [4] 94.9% | inhibition [5] 2.82% | RAM network inhibition [6] 7.13%

CCN1CCN(C(=O)CS(=O)Cc2nc(-c3ccc(OC)cc3)oc2C)CC1 (stereo unspecified)
inactive: growth inhibition [7] -7.22% | viability increase [2] -0.78% | viability [3] 104% | viability [4] 100% | inhibition [5] 0.945% | RAM network inhibition [6] 1.04%

COc1ccc(Br)cc1C1CC(=O)N2CN(C)CSC2=C1C#N (stereo unspecified)
inactive: growth inhibition [1] 4.76% | viability increase [2] -4.75% | viability [3] 81.6% | viability [4] 78.3% | inhibition [5] 0.03% | RAM network inhibition [6] 1.82%

Cc1ccc(-c2nn3c(C)nnc3s2)cc1NC(=O)c1ccc(Br)o1
inactive: growth inhibition [1] 4.25% | viability increase [2] -3.03% | viability [3] 105% | viability [4] 93% | inhibition [5] 3% | RAM network inhibition [6] 8.4%

CC(=O)C(Sc1ccc2nnc(-c3ccc(C)cc3)n2n1)C(C)=O
inactive: growth inhibition [1] 1.31% | viability increase [2] -4.69% | viability [3] 101% | viability [4] 95.3% | inhibition [5] 2.04% | RAM network inhibition [6] 6.06%

c1ccc(Cc2nnc3sc(-c4ccco4)nn23)cc1
inactive: viability increase [2] -5.05% | viability [3] 108% | viability [4] 94.7% | inhibition [5] 1.98% | RAM network inhibition [6] 5.97%
active: growth inhibition [7] 68.7%

COc1ccc(OC)c(C2CC(=O)N3CN(c4ccc(C)c(Cl)c4)CSC3=C2C#N)c1 (stereo unspecified)
inactive: growth inhibition [1] -0.805% | viability increase [2] -3.72% | viability [3] 90.6% | viability [4] 94.4% | inhibition [5] 2.44% | RAM network inhibition [6] 7.86%

CC(=O)C1=C(C)Nc2cc(C(F)(F)F)ccc2S1
inactive: growth inhibition [7] 27.2% | viability increase [2] -1.14% | viability [3] 93.6% | viability [4] 85.7% | inhibition [5] 1.77% | RAM network inhibition [6] 4.09%

Oc1c(CN2CCc3ccccc3C2)cc(Cl)c2cccnc12
active: viability [3] 1.27% | viability [4] 0.66%
inactive: growth inhibition [1] 5.68% | viability increase [2] -9.01% | inhibition [5] -1.5% | RAM network inhibition [6] -2.41%

CC(=O)NC1(NC(C)=O)CCN(C)C(c2ccccc2)C1C (stereo unspecified)
inactive: growth inhibition [7] -6.19% | viability increase [2] -2% | viability [3] 98.2% | viability [4] 100% | inhibition [5] 1.46% | RAM network inhibition [6] 1.13%

Cc1ccc(S(=O)(=O)Nc2nc(C)cc(NCCN)n2)cc1
inactive: growth inhibition [7] -2.19% | viability increase [2] -0.98% | viability [3] 94.3% | viability [4] 88.5% | inhibition [5] 0.48% | RAM network inhibition [6] 2.5%

Fc1ccc(-c2nnc3ccc(N4CCc5ccccc5C4)nn23)cc1
active: viability [3] 2.21% | viability [4] 1.42%
inactive: growth inhibition [1] 14.2% | viability increase [2] -7.99% | inhibition [5] 2.02% | RAM network inhibition [6] 3.14%

Cn1c(C(=O)N2CCC(C(=O)N3CCN(Cc4ccc5c(c4)OCO5)CC3)CC2)cc2sccc21
inactive: growth inhibition [1] -9.98% | viability increase [2] -2.38% | viability [3] 70.9% | viability [4] 71.1% | inhibition [5] 1.03% | RAM network inhibition [6] 3.95%

COc1ccc(OC)c(C2CC(=O)N3CN(c4cccc(Cl)c4)CSC3=C2C#N)c1 (stereo unspecified)
inactive: growth inhibition [1] 1.31% | viability increase [2] -2.23% | viability [3] 100% | viability [4] 95.4% | inhibition [5] 2.46% | RAM network inhibition [6] 8.89%

O=C(CSc1ccc2nnc(-c3ccc(Cl)cc3)n2n1)N1CCCC1
inactive: growth inhibition [1] -1.01% | viability increase [2] -3.12% | viability [3] 86.3% | viability [4] 93.1% | inhibition [5] 1.32% | RAM network inhibition [6] 4.24%

CC(=O)NC(=S)c1c(N)n(Cc2ccccc2)c(=O)n(C)c1=O
inactive: growth inhibition [1] 19.2% | viability increase [2] -3.97% | viability [3] 84.6% | viability [4] 80% | inhibition [5] 0.92% | RAM network inhibition [6] 4.62%

Cn1c(CNc2ccccc2O)nc2ccccc21
inactive: growth inhibition [1] -5.35% | viability increase [2] -6.1% | viability [3] 68.8% | viability [4] 64% | inhibition [5] 0.42% | RAM network inhibition [6] -1.31%

CSc1nc(-c2ccccc2)nc2[nH]ccc(=O)c12
inactive: growth inhibition [7] -18.3% | viability increase [2] -3.93% | viability [3] 76% | viability [4] 80.6% | inhibition [5] 0.065% | RAM network inhibition [6] 1.4%

Cc1cc(/C=N/n2cnnc2)c(C)n1-c1ccc(OCc2ccccc2F)cc1
inactive: growth inhibition [1] -0.03% | viability increase [2] -6.9% | inhibition [5] 1.2% | RAM network inhibition [6] 11.1%
active: viability [3] 8.8% | viability [4] 13.7%

CCOC(=O)c1ccc(NC(=O)CSc2nc3c(c(=O)n2CC)SC(C)C3)cc1 (stereo unspecified)
inactive: growth inhibition [7] -18.3% | viability increase [2] -3.44% | viability [3] 84% | viability [4] 80.8% | inhibition [5] 0.12% | RAM network inhibition [6] 3.13%

CCN1CCN(C(=O)C(NS(=O)(=O)c2ccc3nc(C)sc3c2)C(C)C)CC1 (stereo unspecified)
inactive: growth inhibition [1] -15.9% | viability increase [2] -0.67% | viability [3] 99.4% | viability [4] 95.2% | inhibition [5] 0.845% | RAM network inhibition [6] -0.04%
